# Results filed as inconclusive are left out. A call without a number means that no potency is given here. The source made the active and inactive calls. The call rests on the fitted dose curve; in most records, active means well fitted curve in the direction sought with a large enough effect; inconclusive means small, poorly fitted or top-dose-only effect, or another doubt; inactive means no such curve, though single readings can be large; an effect the other way counts as inactive or inconclusive. Numbered stars: 1 amine (or outer) side, 2 acyl side, 3 side chain; on linkers, the order of the positions; unused ones are H or OH. Bridge positions count the residues as written; N and C are the ends. Square brackets hold non-standard residues; d marks the D form. Peptide text beside a SMILES is read from it. I, II: the chains in the order shown. Actinocin(9to1) = Cc1c2oc3c(C)ccc(C(=O)[*:1])c3nc-2c(C(=O)[*:2])c(N)c1=O; NMeV = CN[C@H](C(=O)O)C(C)C; Sar = CNCC(=O)O
# Columns and labels:
# [1] = Cellular Toxicity (caspase-3) Hek293 (AID 664); conditions: HEK293 caspase-3 activation, DMSO = 0%, 100 µM tamoxifen = 100%; series mostly up to 92.2 µM;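 further: cells exposed to compound for 16 h at 37 °C before readout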
# Outline: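 HEK293 cells in complete medium treated 16 h at 37 °C, then Caspase-Glo 3/7 luminescence read after 20 min at room temperature. Normalized to DMSO and 100 uM tamoxifen; AC50 from Hill fit of concentration-response.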
# [2] = Cellular Toxicity (caspase-3) N2a (AID 665); conditions: N2a cells, luminescence; Potency: caspase-3 activation; series mostly up to 92.2 µM;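 further: compound exposure lasted 16 h at 37 °C before readout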; further: potency means the concentration at half of the fitted maximal effect
# Outline: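 Mouse N2a neuroblastoma cells, 1500 per well, treated 16 h at 37 °C in complete medium; caspase-3/7 activity by Caspase-Glo luminescence after 1 h. Normalized to DMSO and 10 uM staurosporine; AC50 from Hill fits.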
# [3] = Cellular Toxicity (caspase-3) NIH 3T3 (AID 666); conditions: NIH 3T3 caspase-3 activation, apoptosis/toxicity; series mostly up to 92.2 µM; further: potency means the concentration at half of the fitted maximal effect
# Outline: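 Mouse NIH 3T3 fibroblasts (1000/well) treated 16 h at 37 C; caspase-3/7 activity measured by Caspase-Glo 3/7 luminescence after 20 min. Normalized to DMSO and 100 uM tamoxifen; AC50 from Hill fits.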
# [4] = Cellular Toxicity (caspase-3) Renal Proximal Tubule (AID 667); conditions: renal proximal tubule cells, primary cells freshly taken from rat, solvent-only wells 0%, staurosporine 100%; series mostly up to 91.7 µM;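 further: cells exposed to compound for 16 hours at 37 °C before detection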
# Outline: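 Caspase-Glo 3/7 read-out, rat primary kidney proximal tubule cells. Compound exposure 16 h, 37 °C; detection after 1 h at RT. Activity scaled to DMSO and 10 uM staurosporine.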
# [5] = molecular target: Cytochrome P450 3A4 (Homo sapiens) (UniProt P08684); assay: qHTS Assay for Activators of Cytochrome P450 3A4 (AID 885); conditions: recombinant CYP3A4, Luciferin-PPXE luminescence, 60 min; series mostly up to 57.1 µM; further: nearly all actives have a fitted effect of over 65% in size
# Sequence of Cytochrome P450 3A4 (Homo sapiens) (P08684 whole entry, looked up): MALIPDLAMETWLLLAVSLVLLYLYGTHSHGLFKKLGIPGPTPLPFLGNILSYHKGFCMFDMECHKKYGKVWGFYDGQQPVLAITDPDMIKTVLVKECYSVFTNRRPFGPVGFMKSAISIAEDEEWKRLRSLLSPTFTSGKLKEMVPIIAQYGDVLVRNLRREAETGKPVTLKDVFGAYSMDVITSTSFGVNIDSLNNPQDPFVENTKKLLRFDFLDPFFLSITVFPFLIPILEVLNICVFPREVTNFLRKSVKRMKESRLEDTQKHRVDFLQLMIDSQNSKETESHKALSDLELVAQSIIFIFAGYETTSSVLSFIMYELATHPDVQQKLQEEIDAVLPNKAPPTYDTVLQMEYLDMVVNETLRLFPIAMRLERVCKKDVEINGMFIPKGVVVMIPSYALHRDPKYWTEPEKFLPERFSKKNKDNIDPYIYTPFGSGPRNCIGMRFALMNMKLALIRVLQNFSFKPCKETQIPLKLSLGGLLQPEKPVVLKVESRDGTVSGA
# Outline: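 20nM CYP3A4 + 25uM Luciferin-PPXE (=KM), 200mM KPO4; cpd 10 min RT; NADPH regen, 60 min RT; stop w/ detection buffer, 20 min; luminescence. Normalized to 57 uM ketoconazole.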
# [6] = molecular target: Cytochrome P450 2D6 (Homo sapiens) (UniProt P10635); assay: qHTS Assay for Inhibitors and Substrates of Cytochrome P450 2D6 (AID 891); conditions: recombinant CYP2D6, luciferin-ME EGE luminescence; series mostly up to 57.1 µM; further: nearly all actives have a fitted effect of over 60% in size; further: potency means the concentration at half of the fitted maximal effect
# Sequence of Cytochrome P450 2D6 (Homo sapiens) (P10635 whole entry, looked up): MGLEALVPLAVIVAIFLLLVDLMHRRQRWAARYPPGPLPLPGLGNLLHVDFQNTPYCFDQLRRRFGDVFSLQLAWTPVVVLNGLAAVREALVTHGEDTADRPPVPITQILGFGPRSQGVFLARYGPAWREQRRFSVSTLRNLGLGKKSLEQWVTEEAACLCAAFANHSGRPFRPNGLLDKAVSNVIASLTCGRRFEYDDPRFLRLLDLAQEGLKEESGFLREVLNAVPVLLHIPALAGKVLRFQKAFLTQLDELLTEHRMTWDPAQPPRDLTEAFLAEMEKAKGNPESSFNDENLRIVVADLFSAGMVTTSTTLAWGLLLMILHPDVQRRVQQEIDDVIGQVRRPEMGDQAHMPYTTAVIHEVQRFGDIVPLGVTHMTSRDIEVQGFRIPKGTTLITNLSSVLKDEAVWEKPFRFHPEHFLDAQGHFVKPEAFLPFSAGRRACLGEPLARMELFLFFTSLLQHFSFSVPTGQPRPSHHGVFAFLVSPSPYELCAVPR
# Outline: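 Human CYP2D6 (5 nM) with 30 uM Luciferin-ME EGE (at Km) in 100 mM KPO4, compound preincubated 10 min, then NADPH regeneration system for 60 min at room temperature. Luciferin read by luminescence; normalized to 1.43 uM quinidine.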
# [7] = molecular target: Guanine nucleotide-binding protein G(i) subunit alpha-1 (Homo sapiens) (UniProt P63096); assay: qHTS Assay for Inhibitors of RGS12 GoLoco Motif Activity (Green Fluorophore) (AID 879); conditions: Galphai1/FITC-RGS12 GoLoco peptide, fluorescence polarization; series mostly up to 57.1 µM;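 further: negative values mean loss of peptide binding seen as reduced polarization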
# Sequence of Guanine nucleotide-binding protein G(i) subunit alpha-1 (Homo sapiens) (P63096 whole entry, looked up): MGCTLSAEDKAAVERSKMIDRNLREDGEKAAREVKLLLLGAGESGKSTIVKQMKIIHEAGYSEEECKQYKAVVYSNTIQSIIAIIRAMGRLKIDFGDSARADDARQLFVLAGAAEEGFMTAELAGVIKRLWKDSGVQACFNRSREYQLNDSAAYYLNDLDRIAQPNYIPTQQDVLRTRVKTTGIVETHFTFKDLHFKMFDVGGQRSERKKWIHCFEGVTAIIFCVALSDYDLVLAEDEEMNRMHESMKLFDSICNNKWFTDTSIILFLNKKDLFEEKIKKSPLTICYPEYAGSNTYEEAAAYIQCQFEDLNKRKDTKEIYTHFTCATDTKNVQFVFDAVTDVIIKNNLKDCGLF
# Outline: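 Fluorescence polarization assay: 50 nM Gαi1 with 10 nM FITC-labeled RGS12 GoLoco peptide in 10 mM Tris pH 7.5, 150 mM NaCl, 0.1 mM GDP, 0.05% NP40, 10 min at room temperature with compound.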
# [8] = molecular target: Cytochrome P450 2C9 (Homo sapiens) (UniProt P11712); assay: qHTS Assay for Inhibitors and Substrates of Cytochrome P450 2C9 (AID 883); conditions: recombinant CYP2C9, luciferin-H luminescence, 60 min; series mostly up to 57.1 µM; further: potency means the concentration at half of the fitted maximal effect; nearly all actives have a fitted effect of over 60% in size
# Sequence of Cytochrome P450 2C9 (Homo sapiens) (P11712 whole entry, looked up): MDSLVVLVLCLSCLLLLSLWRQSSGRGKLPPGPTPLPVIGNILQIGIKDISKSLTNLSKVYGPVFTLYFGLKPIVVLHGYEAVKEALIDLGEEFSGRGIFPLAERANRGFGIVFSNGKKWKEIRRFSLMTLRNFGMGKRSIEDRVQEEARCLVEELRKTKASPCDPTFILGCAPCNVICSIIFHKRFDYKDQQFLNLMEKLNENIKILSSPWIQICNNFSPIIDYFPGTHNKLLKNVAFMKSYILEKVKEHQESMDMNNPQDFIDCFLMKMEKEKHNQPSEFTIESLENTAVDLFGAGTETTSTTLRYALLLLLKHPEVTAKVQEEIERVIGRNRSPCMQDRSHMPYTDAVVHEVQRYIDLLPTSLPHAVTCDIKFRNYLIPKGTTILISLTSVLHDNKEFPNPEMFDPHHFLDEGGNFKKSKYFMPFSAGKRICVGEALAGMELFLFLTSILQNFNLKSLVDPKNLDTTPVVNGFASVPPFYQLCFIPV
# Outline: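 Luminescent read-out of deoxyluciferin hydroxylation, normalized to 57uM sulphaphenazole (AC100). Reaction: 10nM enzyme, 100uM Luciferin-H (equal to KM), 25mM KPO4, 10 min compound preincubation, then 60 min with NADPH regeneration, both at 37C.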
# [9] = molecular target: Cytochrome P450 3A4 (Homo sapiens) (UniProt P08684); assay: qHTS Assay for Inhibitors and Substrates of Cytochrome P450 3A4 (AID 884); conditions: recombinant CYP3A4, Luciferin-PPXE luminescence; series mostly up to 57.1 µM; further: nearly all actives have a fitted effect of over 50% in size
# Outline: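 20 nM human CYP3A4 with 25 uM Luciferin-PPXE (at KM) in 200 mM KPO4, preincubated 10 min with compound; NADPH regeneration started a 60 min RT reaction. Luciferin detected by luminescence, normalized to 57 uM ketoconazole as full inhibition.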
structure (smiles),measurement,setting,value
COC1=CC(=O)C[C@@H](C)[C@]12Oc1c(Cl)c(OC)cc(OC)c1C2=O,outcome,[1],inactive
same,Potency,[2],inactive
same,Potency,[3],inactive
same,outcome,[4],inactive
NC(=NCCCCCCN=C(N)/N=C(\N)Nc1ccc(Cl)cc1)/N=C(\N)Nc1ccc(Cl)cc1,outcome,[1],inactive
same,Potency,[2],inactive
same,Potency,[3],inactive
same,outcome,[4],inactive
same,Potency,[5],inactive
same,Potency,[6],7940 nM (active)
CN1[C@@H]2CC[C@H]1CC(OC(=O)c1c[nH]c3ccccc13)C2 (stereo partly specified),outcome,[7],inactive
C=C(CC)C(=O)c1ccc(OCC(=O)O)c(Cl)c1Cl,outcome,[1],inactive
same,Potency,[2],inactive
same,Potency,[3],inactive
same,outcome,[4],inactive
same,Potency,[8],631 nM (active)
same,Potency,[9],inactive
CN1CCC[C@@H]1c1cccnc1,outcome,[7],inactive
CCCCCCc1ccc(O)cc1O,outcome,[1],inactive
same,Potency,[2],inactive
same,Potency,[3],inactive
same,outcome,[4],inactive
O=c1ccc2ccccc2o1,outcome,[1],inactive
same,Potency,[2],inactive
same,Potency,[3],inactive
same,outcome,[4],inactive
same,Potency,[9],inactive
C[N+]1(CCCCC[N+]2(C)CCCC2)CCCC1,outcome,[7],inactive
COc1cccc2c1C(=O)c1c(O)c3c(c(O)c1C2=O)C[C@@](O)(C(C)=O)C[C@@H]3O[C@H]1C[C@H](N)[C@H](O)[C@H](C)O1,Potency,[2],3980 nM (active)
same,Potency,[3],31600 nM (active)
same,Potency,[5],inactive
same,Potency,[6],inactive
O=C1OC(c2ccc(O)cc2)(c2ccc(O)cc2)c2ccccc21,outcome,[1],inactive
same,Potency,[2],inactive
same,Potency,[3],inactive
same,outcome,[4],inactive
same,Potency,[5],inactive
CC(C)COC(=O)OCN1C(=O)CN(CCN2CC(=O)N(COC(=O)OCC(C)C)C(=O)C2)CC1=O,outcome,[7],inactive
Oc1ccc(Cl)cc1Sc1cc(Cl)ccc1O,outcome,[1],inactive
same,Potency,[2],inactive
same,Potency,[3],inactive
same,outcome,[4],inactive
"Cc1c2oc3c(C)ccc(C(=O)N[C@@H]4C(=O)N[C@H](C(C)C)C(=O)N5CCC[C@H]5C(=O)N(C)CC(=O)N(C)[C@@H](C(C)C)C(=O)O[C@@H]4C)c3nc-2c(C(=O)N[C@@H]2C(=O)N[C@H](C(C)C)C(=O)N3CCC[C@H]3C(=O)N(C)CC(=O)N(C)[C@@H](C(C)C)C(=O)O[C@@H]2C)c(N)c1=O (I: T[dV]P[Sar][NMeV] / II: T[dV]P[Sar][NMeV]; ester I:1-I:C, II:1-II:C; linker I:N-II:N via Actinocin(9to1))",outcome,[1],inactive
same,Potency,[2],7.94 nM (active)
same,Potency,[3],25.1 nM (active)
same,Potency,[5],inactive

# Reference: PubChem BioAssay (NCATS)
